# Results filed as inconclusive are left out. Entries that show only a call come without a potency. Activity calls are given as the source filed them. Calls come from the whole dose curve; as a rule, active = well fitted inhibition curve with a large enough effect; inconclusive = small, poorly fitted or top-dose-only effect; inactive = no such curve, though single readings can be large or run the other way.
# System: Zika virus NS2B-NS3 protease (linked construct)
# Test: Primary screen NINDS Rhodamine qHTS for Zika virus inhibitors (AID 1347160); note: nearly all actives have a fitted effect of over 55% in size
# Conditions: purified NS2B-NS3 protease, Rhodamine110 substrate fluorescence; series mostly up to 57.1 µM
# Outline: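 Percent inhibition, normalized to uninhibited and enzyme-free controls, is fitted to a 4-parameter Hill equation. Fluorescence change comes from a 15-min cleavage of 1.5 microM bis-peptide Rhodamine110 substrate by 25 nM linked NS2B-NS3 at room temperature.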
row,SMILES,Potency
1,O=C(O[C@H]1[C@@H]2C=CO[C@@H](O[C@@H]3O[C@H](CO)[C@@H](O)[C@H](O)[C@H]3O)[C@@H]2[C@@]2(CO)O[C@@H]12)c1ccccc1,inactive
2,COc1ccc(C2(O)CCC(N3CC[C@@H](NC(=O)CNC(=O)c4cccc(C(F)(F)F)c4)C3)CC2)cn1 (stereo not given in full),inactive
3,CC1(C)CC[C@]2(C(=O)O[C@@H]3O[C@H](CO)[C@@H](O)[C@H](O)[C@H]3O)CC[C@]3(C)C(=CCC4[C@@]5(C)CC[C@H](O[C@@H]6O[C@H](C(=O)O)[C@@H](O)[C@H](O)[C@H]6O)[C@@](C)(CO)C5CC[C@]43C)C2C1 (stereo not given in full),inactive
4,COc1ccc2[nH]c3c(-c4cccc5ccccc45)nccc3c2c1,inactive
5,C[C@H]1CC[C@@H]2N(C1)C[C@@H]1[C@H]([C@@H](O)[C@H](O)[C@]3(O)[C@H]1C[C@@]14OC5(O)[C@@H](C[C@@H](O)[C@@H]31)[C@]4(C)CC[C@@H]5O)[C@]2(C)O,inactive
6,C[C@@]1(O)[C@H](O)[C@@H](CO)O[C@H]1n1ccc(N)nc1=O,inactive
7,OC[C@H]1O[C@@H](OCCc2ccc(O)cc2)[C@H](O[C@@H]2OC[C@](O)(CO)[C@H]2O)[C@@H](O)[C@@H]1O,inactive
8,Cc1cnc(Nc2ccc(F)cc2Cl)nc1-c1c[nH]c(C(=O)NC(CO)c2cccc(Cl)c2)c1 (stereo not given),inactive
9,C=CC(=O)Nc1cccc(CN2C(=O)N(c3c(Cl)c(OC)cc(OC)c3Cl)Cc3cnc(NCCCCN(CC)CC)nc32)c1,inactive
10,COC(=O)[C@H](O)[C@H]1C(C)(C)[C@H](OC(=O)C(C)C)[C@@]2(O)C(=O)[C@]1(C)C1CC[C@]3(C)C(CC(=O)O[C@H]3c3ccoc3)[C@]13O[C@@H]32 (stereo not given in full),inactive
